From PubChem BioAssay AID463173 (ICCB-Longwood Screening Facility, Harvard Medical School, 2010)
Hit rate of the full screen: of about 52,000 compounds, about 4,300 (8.3%) were called active. Cut-off read from the data, not from the text of the source: active = survival mostly below about 52% (no sharp cut-off); inactive = mostly above about 56%. The entries come from a sample that favours actives as a whole.

What follows are compounds tested on DeltatarO mutant (assay: S. aureus survival, RN4220 and DeltatarO strains – OD600, teichoic acid synthesis inhibitors, primary screen (AID 463173)). Details: S. aureus RN4220 wild type/DeltatarO growth, OD600, 18 h, active compounds read low, screened at 18.75 µg/mL (by protocol).

Compound | survival
COc1ccc(CCNC(c2ccc(F)cc2)c2nnc(-c3ccccc3Cl)o2)cc1OC (stereo not drawn) | 57% (inactive)
COc1ccc(Cl)cc1NS(=O)(=O)c1cc(-c2cc(C)no2)ccc1C | 87% (inactive)
CN(C(=O)c1ccc2c(c1)N(Cc1cccc(Cl)c1)C(=O)c1ccccc1S2=O)C1CCCCC1 (stereo not drawn) | 101% (inactive)
CCOc1ccc(C2c3c(-c4ccccc4O)n[nH]c3C(=O)N2Cc2cccnc2)cc1OC (stereo not drawn) | 90% (inactive)
Cc1nn2c(C)c(C(=O)N3CCN(c4ccc(Cl)cc4)CC3)cnc2c1-c1ccc(F)cc1 | 88% (inactive)
CCS(=O)(=O)N1CC(=O)N(c2ccc(Cl)cc2)C(C)(C(=O)NC2CCCCC2)C1 (stereo not drawn) | 96% (inactive)
CC(Nc1ncnc2c1cnn2-c1cccc(Cl)c1)c1ccccc1 (stereo not drawn) | 124% (inactive)
Cc1cc(C)cc(NC(=O)N2CCC(NC(=O)C3CCCCC3)CC2)c1 | 92% (inactive)
COC(=O)c1ccc(NC(=O)CSc2n[nH]c(-c3ccccc3)n2)cc1 | 88% (inactive)
Cc1cccc(-c2nc3c(cnn3-c3ccccc3)c(=O)n2-c2ccc(Cl)cc2)c1 | 56% (inactive)
c1ccc(CNc2nc3c(-c4ccccc4)nnn3c3ccccc23)cc1 | 75% (inactive)
COc1ccc(CCNC(=O)c2ccc(Cn3c(=O)c4ccccc4n(Cc4cccc(F)c4)c3=O)cc2)cc1OC | 78% (inactive)
Cc1nn(S(=O)(=O)c2ccc(C(C)C)cc2)c(C)c1S(=O)(=O)N1CCCCC1 | 79% (inactive)
CCCCSCCCNC(=O)C1CCN(Cc2nc(-c3ccc(CC)cc3)oc2C)CC1 | 46% (active)
COc1cc(C(=O)Oc2c(Sc3ccccc3)c(C)nn2-c2ccccc2)cc(OC)c1OC | 83% (inactive)
Cc1cccc2cc(CN(C(=O)c3ccco3)C3CCCC3)c(=O)[nH]c12 | 51% (inactive)
CCOc1ccccc1CNCc1cccn1-c1nnc(N2CCN(c3ccccc3)CC2)s1 | 47% (active)
CCOC(=O)CC(=O)CSc1nc2ccccc2c(=O)n1CCc1ccccc1 | 84% (inactive)
O=C(CSc1cn(CC(=O)N2CCCC2)c2ccccc12)Nc1ccccc1C(F)(F)F | 66% (inactive)
COc1ccccc1CCNC(=O)C(=O)NCC(c1cccs1)S(=O)(=O)c1ccccc1 (stereo not drawn) | 82% (inactive)
Cn1cnnc1SCC(N)=O | 99% (inactive)
Cc1ccc(C)c(N2CCN(C(=O)c3ccc4c(Cl)c5c(nc4c3)CCCC5)CC2)c1 | 98% (inactive)
O=C(CCn1cccn1)Nc1ccc(Br)cc1F | 93% (inactive)
CCOC(=O)c1ccc(NC(=O)C2(S(=O)(=O)c3ccc(Cl)cc3)CC2)cc1 | 75% (inactive)
Cc1nc(CC(=O)Nc2cccc(C)c2C)cs1 | 39% (active)

Compound | survival
O=C(c1cc(-c2cccc(Cl)c2)on1)N1CCN(c2ccccc2)CC1 | 23% (active)
CCN(CC)CCNC(=O)CCn1c(=O)c2cccn2c2cccnc21 | 87% (inactive)
O=C(CSc1nc2c([nH]c3ccccc32)c(=O)n1-c1ccc(Cl)cc1)N1CCCCCC1 | 76% (inactive)
CCN(CC)C(=O)c1ccccc1NC(=O)c1ccccc1 | 92% (inactive)
Cc1ccc(NC(=O)CN(C)S(=O)(=O)c2cnc[nH]2)cc1 | 102% (inactive)
CCn1c2ccccc2c2cc(CN3CCN(Cc4ccco4)CC3)ccc21 | 81% (inactive)
CCN(c1ccccc1)S(=O)(=O)c1nnc(NC(=O)C(C)(C)C)s1 | 49% (inactive)
Cc1ccc(C(=O)N2CCC(c3c[nH]c4ccccc34)(c3c[nH]c4ccccc34)CC2)cc1 | 87% (inactive)
O=C(NCc1ccc(F)cc1)C(=O)NCC(c1ccco1)S(=O)(=O)c1cccs1 (stereo not drawn) | 8% (active)
CCCOc1ccc(Cn2c(=O)sc3ccccc32)cc1 | -1% (active)
O=C(Cc1ccccc1F)N1CCC(c2nc3c(nnn3Cc3cccc(Cl)c3)c(=O)[nH]2)CC1 | 44% (active)
Cc1ccc(C(=O)Nc2cccc3cccnc23)cc1Cl | 72% (inactive)
CC(C)CCNC(=O)c1ccc(Cn2c(=O)c3cccn3c3cccnc32)cc1 | 64% (inactive)
CCOc1ccc(-c2nnc(SCC(=O)Oc3ccccc3)o2)cc1 | 71% (inactive)
O=C(CC1C(=O)N(c2ccc(F)cc2)C(=O)N1Cc1ccc2c(c1)OCO2)Nc1ccc(Cl)cc1 (stereo not drawn) | 43% (active)
CCN1C(=O)C(O)(C(C)C(=O)c2ccccc2)c2ccccc21 (stereo not drawn) | 57% (inactive)
CCOC(=O)c1cc(C)n(CC2CCC(C(=O)Nc3ccccc3OC)CC2)c1C (stereo not drawn) | 107% (inactive)
Cc1cccc(CC(=O)NCCc2sc3nc(-c4ccc(F)cc4)nn3c2C)c1 | 91% (inactive)
O=C(Nc1nnc(S(=O)(=O)N2CCCc3ccccc32)s1)c1cccc(F)c1 | 7% (active)
COc1ccc(CNC(=O)Cn2c(=O)nc(-c3ccccc3F)c3cc(Cl)ccc32)cc1 | 72% (inactive)
CCc1ccc(NC(=O)CN2CCN(Cc3ccccc3)S2(=O)=O)cc1 | 68% (inactive)
COc1cc(OC)c(OC)cc1CN1CCN(S(=O)(=O)c2ccc(NC(C)=O)cc2)CC1 | 79% (inactive)
CC1CCN(C(=O)CSc2n[nH]c(-c3ccc(F)cc3)n2)CC1 | 92% (inactive)
COc1ccc2nc(SC)nc(C)c2c1 | 67% (inactive)
CC(C(=O)NCCSCc1cccc(Cl)c1)N(c1ccccc1)S(C)(=O)=O (stereo not drawn) | 61% (inactive)

Compound | survival
CCOc1ccc(NC(=O)C(=O)NCC(c2cccnc2)N2CCc3ccccc32)cc1 (stereo not drawn) | 44% (inactive)
Cc1ccc(C)c(NC(=O)CN2C(=O)C3(SCC(=O)N3c3ccc(C)c(C)c3)c3ccccc32)c1 (stereo not drawn) | 80% (inactive)
COc1ccc2oc(=O)c(-c3nc(-c4ccc(C)c(C)c4)cs3)cc2c1 | 91% (inactive)
Cc1cn2c(=O)cc(COc3ccc(Cl)cc3)nc2s1 | 53% (inactive)
CCCc1cc(=O)oc2cc(C)c3c(-c4cccc(OC)c4)coc3c12 | 67% (inactive)
CCOC(=O)c1c(NC(=O)c2cc(-c3ccc(Cl)cc3)on2)sc2c1CCCC2 | 68% (inactive)
CC(C)c1ccc(-c2noc(SCC(=O)N3CCCCC3)n2)cc1 | 72% (inactive)
COc1cccc(N2CCN(c3ncnc4c3nc3n4CCCCC3)CC2)c1 | 20% (active)
COc1ccc(CNc2ccc3cc(S(=O)(=O)N4CCCCC4)ccc3n2)cc1 | 79% (inactive)
Cn1c(=O)n(C)c2cc(NS(=O)(=O)c3ccc(Br)cc3)c(NCc3ccccc3)cc21 | 57% (inactive)
CCN1CCN(c2cc(C)c3cc(NC(=O)c4cc(OC)c(OC)c(OC)c4)ccc3n2)CC1 | 78% (inactive)
CCOc1ccc(-c2cc(C(=O)NCCc3ccc(C)cc3)c3ccccc3n2)cc1 | 52% (active)
CCOC(=O)c1[nH]c2c(c1Cc1ccccc1)C(=O)CC(c1ccccc1)C2 (stereo not drawn) | 64% (inactive)
COc1ccc(Nc2nc3ccc(C)cc3nc2-n2nc(C)cc2C)cc1Cl | 69% (inactive)
Cc1ccc(-n2nc3c(=O)n(C(C)C(=O)O)nc(C)c3c2C)cc1 (stereo not drawn) | 101% (inactive)
CCc1ccc(-c2nc(CSCC(=O)NCc3ccc(C)cc3)c(C)o2)cc1 | -3% (active)
COc1ccccc1C(=O)Nc1c(C(=O)NC(C)(C)C)oc2ccccc12 | 99% (inactive)
Cc1cccc(N2CCN(c3nc4ccc(C(=O)c5ccccc5)cc4n4cnnc34)CC2C)c1 (stereo not drawn) | 76% (inactive)
CCCc1ccc(OC(C)C(=O)Nc2sc3c(c2C(=O)OC)CCCCC3)cc1 (stereo not drawn) | 9% (active)
Cc1ccccc1OCCn1c(CCNC(=O)C2CCCCC2)nc2ccccc21 | 77% (inactive)
Cc1ccc(OCC(=O)NCC(=O)OCc2cc(=O)n3nc(C)sc3n2)cc1 | 90% (inactive)
Cc1ccc(C(C)C)c(OCCSc2nc3ccccc3n2CC(O)CO)c1 (stereo not drawn) | 48% (inactive)
CCOC(=O)c1cnc2ccc(C)cc2c1NCCc1ccc(OC)c(OC)c1 | 136% (inactive)
c1ccc(Cn2ncc3c(N4CCCCC4)ncnc32)cc1 | 77% (inactive)
CCCc1nc2sc3c(N4CCC(C)CC4)ncnc3c2c2c1CCCC2 | 61% (inactive)

Compound | survival
CCN1CCN(c2cc(C)c3cc(NC(=O)/C=C/c4ccc(C)cc4)ccc3n2)CC1 | 52% (inactive)
Cc1nn2c(C)c(C(=O)NCCc3ccccc3)cnc2c1-c1ccccc1 | 81% (inactive)
CCN(CC)CCSc1nc2ccc(OC)cc2[nH]1 | 70% (active)
COc1ccc(-c2cc(C(=O)Oc3cccc(C)c3C)c3ccccc3n2)cc1 | 31% (active)
COc1cc(OC)c(NC(=O)Cn2cnc3sc(C)c(S(=O)(=O)N4CCN(C)CC4)c3c2=O)cc1Cl | 157% (inactive)
CCOC(=O)c1ccc(N2C(=O)c3n[nH]c(-c4ccco4)c3C2c2ccc(OC)cc2OC)cc1 (stereo not drawn) | 89% (inactive)
CCc1ccc(NC(=O)c2ccc3c(O)c(S(=O)(=O)c4ccc(Cl)cc4)c(=O)[nH]c3c2)cc1 | 75% (inactive)
Cc1cc(C)c(NC(=O)CSc2nc(=O)n(Cc3cccnc3)c3c2CCC3)c(C)c1 | 104% (inactive)
Cc1oc(-c2ccc(C(=O)NCc3ccccc3F)cc2)nc1COc1ccccc1 | 77% (inactive)
Cc1ccc(CN2C(=O)C3(SCC(=O)N3c3ccc(C)c(C)c3)c3ccccc32)cc1 (stereo not drawn) | 99% (inactive)
COc1cccc(-c2cc(C(=O)N3CCN(c4ccccc4OC)CC3)no2)c1 | -4% (active)
COc1ccc(-c2nc3ccccc3s2)cc1NC(=O)c1ccccc1OC | 77% (inactive)
Cc1ccc(Cc2nc3ccccc3nc2SCC(=O)Nc2cccc(C(F)(F)F)c2)cc1 | 67% (inactive)
CCCCc1ccc(C(=O)Nc2ccc3nc(N4CCN(CC)CC4)cc(C)c3c2)cc1 | 36% (active)
CCC(=O)N1c2ccccc2CC1C(=O)NCCc1ccccc1 (stereo not drawn) | 69% (inactive)
O=C(NCc1cccn1Cc1ccccc1)Nc1cccc(C(F)(F)F)c1 | 54% (inactive)
COc1ccc(Cc2nnc(NC(=O)c3cccs3)s2)cc1OC | 100% (inactive)
COc1ccccc1C(=O)Nc1cccc(OCc2cc(=O)n3c(C)csc3n2)c1 | 44% (active)
CCCOc1ccc(C2c3c(-c4ccccc4O)n[nH]c3C(=O)N2CCCOCC)cc1OCC (stereo not drawn) | 81% (inactive)
O=C(Cn1cnc2ccccc2c1=O)NCCC(=O)Nc1ccc(F)cc1 | 85% (inactive)
CCn1ccc2c(OCC(=O)Nc3ccccc3C)cccc2c1=O | 8% (active)
CSc1nc(-c2ccc(Cl)cc2)nn1S(=O)(=O)c1ccc(NC(C)=O)cc1 | 43% (active)
Cc1nnc(SCC#N)n1C | 92% (inactive)
